# Assay outcomes (PubChem BioAssay)
# In the library only some 3.3% were active in any assay of this set; here they are far more common.
# rCAG RNA binder: binds r(CAG) RNA repeats. r(CAG) RNA repeat, TO-PRO-1 dye displacement fluorescence. inhibition, % at 3 µM. actives 1.3% (n = 370,000). AID 651821;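 active = inhibition above the plate cutoff, the mean of all test compounds on that plate plus 3 SD, cut at about 35% in these data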;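 also: higher means more dye released from RNA so lower well fluorescence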
# PRMT1 FP inh: inhibitors of human PRMT1. Q99873. recombinant PRMT1, activity-based probe fluorescence polarization. inhibition, % at 2.79 µM. actives 1.3% (n = 370,000);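 active = inhibition above about 21% made by adding two undisclosed values, limit read from the data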
# TLR4-MyD88 BLA: TLR4-MyD88 interaction inhibition in cells; O00206+Q99836; HeLa CL3-4 TLR4/MyD88 BLA complementation, FRET ratio; actives 0.18% (n = 200,000); inhibition, % at 8.4 µM; in the data active = inhibition above about 25%
# Target sequence (O00206 whole entry, looked up): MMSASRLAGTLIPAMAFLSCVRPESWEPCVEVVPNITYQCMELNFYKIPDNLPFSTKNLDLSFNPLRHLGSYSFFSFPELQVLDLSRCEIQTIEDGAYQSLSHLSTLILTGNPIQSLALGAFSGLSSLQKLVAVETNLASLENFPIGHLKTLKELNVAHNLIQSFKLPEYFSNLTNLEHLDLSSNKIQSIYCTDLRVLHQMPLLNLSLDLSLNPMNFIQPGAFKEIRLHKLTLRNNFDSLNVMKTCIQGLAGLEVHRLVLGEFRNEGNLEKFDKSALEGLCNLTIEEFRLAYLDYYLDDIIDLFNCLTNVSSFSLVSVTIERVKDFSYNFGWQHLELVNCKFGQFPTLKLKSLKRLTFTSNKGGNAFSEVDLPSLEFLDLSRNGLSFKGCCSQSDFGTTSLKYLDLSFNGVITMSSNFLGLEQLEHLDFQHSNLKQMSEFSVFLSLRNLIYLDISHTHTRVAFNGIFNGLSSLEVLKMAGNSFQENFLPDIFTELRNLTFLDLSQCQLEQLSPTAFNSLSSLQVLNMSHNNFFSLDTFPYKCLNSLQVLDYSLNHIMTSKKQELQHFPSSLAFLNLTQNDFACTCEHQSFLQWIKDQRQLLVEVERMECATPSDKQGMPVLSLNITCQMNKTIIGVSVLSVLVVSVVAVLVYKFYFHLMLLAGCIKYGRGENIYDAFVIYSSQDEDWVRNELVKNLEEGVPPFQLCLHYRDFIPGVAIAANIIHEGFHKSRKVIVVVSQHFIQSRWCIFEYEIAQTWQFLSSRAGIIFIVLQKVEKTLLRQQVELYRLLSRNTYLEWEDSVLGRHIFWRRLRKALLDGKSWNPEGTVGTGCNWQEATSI
# Target sequence (Q99836 whole entry, looked up): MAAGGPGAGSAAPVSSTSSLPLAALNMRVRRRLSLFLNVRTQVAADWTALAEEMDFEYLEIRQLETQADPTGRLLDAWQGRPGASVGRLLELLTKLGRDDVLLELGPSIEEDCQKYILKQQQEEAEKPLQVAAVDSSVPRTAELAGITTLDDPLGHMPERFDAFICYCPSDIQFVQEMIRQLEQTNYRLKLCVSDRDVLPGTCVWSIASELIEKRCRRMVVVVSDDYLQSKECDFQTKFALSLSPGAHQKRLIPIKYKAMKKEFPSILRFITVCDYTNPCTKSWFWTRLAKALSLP
# NOD2 RIPK2 PPI: blocks binding of human NOD2 to RIPK2; inhibition, % at 4.98 µM; actives 0.38% (n = 360,000); CHO BLA complementation NOD2-RIPK2, CCF4 ratio; O43353; in the data active = inhibition above about 21%
# TLR9-MyD88 block: TLR9-MyD88 interaction inhibition. Q9NR96+Q99836. CHO BLA complementation TLR9-MyD88, CCF4 FRET ratio. inhibition, % at 4.98 µM. actives 0.21% (n = 340,000);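 active = inhibition above the mean over all tested compounds plus 3 SD, cut at about 21% in these data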
# ABHD5-PLIN5 inh: blocks binding of human ABHD5 to perilipin-5; AID 602281; Split G. princeps luciferase complementation, luminescence, 4 h; actives 0.78% (n = 360,000); inhibition, % at 4 µM; Q00G26+Q8WTS1;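 active = inhibition above the mean inhibition across every tested compound plus 3 SD, cut at about 22% in these data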
# rCAG bind conf: r(CAG) RNA repeat binding, confirmation; TO-PRO-1 dye displacement fluorescence; shares compounds with rCAG RNA binder; actives 70% (n = 4,300); inhibition, % at 3 µM;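 active = inhibition above a per-plate cutoff, the mean inhibition of sample wells plus 3 SD, cut at about 35% in these data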;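 also: loss of TO-PRO-1 fluorescence as compound displaces dye from 1x1 AA loop RNA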
# DNA CAG counter: counter-screen for rCAG RNA binders: DNA CAG dye complex inhibitors; shares compounds with rCAG RNA binder; inhibition, % at 3 µM; d(CAG) DNA oligo TO-PRO-1 dye displacement, fluorescence; actives 94% (n = 4,300);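 active = inhibition above its plate's cutoff, the mean test-well inhibition plus 3 SD, cut at about 4.8% in these data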;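 also: hits displace the dye from DNA and so lower well fluorescence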
# dCAG dye DR: disrupts DNA CAG TO-PRO-1 complex in dose response | shares compounds with rCAG RNA binder | DNA CAG/GTC duplex TO-PRO-1 dye displacement fluorescence | IC50, µM | actives 20% (n = 250); in the data active = IC50 below about 10 µM
# A number is an active result; i = inactive; nt = no result given.
SMILES,rCAG RNA binder,PRMT1 FP inh,TLR4-MyD88 BLA,NOD2 RIPK2 PPI,TLR9-MyD88 block,ABHD5-PLIN5 inh,rCAG bind conf,DNA CAG counter,others
COc1ccc(C(=O)Oc2ccc3ccc(=O)oc3c2)cc1,i,i,nt,i,i,i,nt,nt,
COc1ccc(/C=C2\SC(=S)N(CCCC(=O)Nc3ccc(C(=O)O)cc3)C2=O)cc1OC,64,i,nt,i,i,i,53,18,
COc1ccc(/C(N)=N/OC(=O)Cc2cccs2)cc1,46.7,i,i,i,i,i,i,i,
COc1ccc([C@@H]2CC=C(C(=O)O)[C@H](c3cccc(Cl)c3)N2S(=O)(=O)c2ccc(Cl)cc2)cc1,74,i,nt,i,i,i,71,33,dCAG dye DR=i
CC1(C(=O)Nc2ccccc2Br)CCN1C(=O)Cc1ccccc1Cl (stereo not given),i,i,nt,i,nt,i,nt,nt,
NS(=O)(=O)c1cccc(NC(=O)CSc2nc3nc(-c4cccs4)cc(C(F)(F)F)c3c(=O)[nH]2)c1,49.6,i,nt,i,i,i,77.2,44.8,
O=C(NC1CCCC1)N[C@@H]1C=C[C@@H](CC(=O)N2CCOCC2)O[C@@H]1CO,i,i,nt,i,nt,i,nt,nt,
Cc1cc(=O)n(CCc2ccccc2)c(O)c1C#N,64,i,i,i,i,i,i,4.4,
COc1cc(CCC(=O)OCC(=O)N2CCc3ccccc32)cc(OC)c1OC,i,i,nt,i,i,i,nt,nt,
Cc1ccc(S(=O)(=O)N2[C@@H](c3ccc(Br)cc3)C(C(=O)O)=CC[C@H]2c2ccc3c(c2)OCO3)cc1,66.6,i,nt,i,i,i,59.8,22.6,
N#CC1=C(N)SC(N)=C(C#N)C1c1ccc(C(F)(F)F)cc1,nt,nt,i,nt,nt,nt,nt,nt,
N=C1SC(c2ccccc2)C(=O)N1c1ncc(Cc2ccccc2Cl)s1 (stereo not given),58,i,i,i,i,i,72,32,dCAG dye DR=i
COc1ccc(-c2csc(NC(=O)Cc3cccc4ccccc34)c2C(=O)O)cc1,61,i,i,i,i,i,54,17,
Cc1ccc(F)c(S(=O)(=O)NC(=O)C2(C)CCN2C(=O)Cc2ccccc2)c1 (stereo not given),i,i,nt,i,nt,i,nt,nt,
CC(C)=CCc1cc(-c2oc3cc(O)cc(O)c3c(=O)c2O)ccc1O,44,i,nt,i,i,i,52,25,
CCCN1CCN(C(=S)NCc2ccc(Cl)cc2)CC1,i,i,i,i,i,i,nt,nt,
Cc1ccc(S(=O)(=O)N2[C@@H](c3ccc(Cl)cc3)C(C(=O)O)=CC[C@H]2c2ccc3c(c2)OCO3)cc1,54.4,i,nt,i,i,i,60.0,22.6,
Cc1ccc(NCc2ccccc2O)cc1C,i,i,i,i,i,i,nt,nt,
O=C(Nc1ccc(N2C(=O)C3C4C=CC(C4)C3C2=O)cc1)Nc1nncs1 (stereo not given),i,i,nt,i,i,i,nt,nt,
CSc1ncccc1C(=O)OCC(=O)c1cccc(Br)c1,i,i,i,i,i,i,nt,nt,
N#Cc1c(-c2ccc(F)cc2)cc(-c2cccs2)nc1SCC(=O)O,56,i,nt,i,i,i,45,14,
O=C1CS(=O)(=O)N(Cc2cccc(F)c2)c2ccc(Br)cc21,52,i,nt,i,i,i,i,14,
CC1(C)CC(=O)C=C(Nc2ccc(S(N)(=O)=O)cc2)C1,i,i,i,i,i,i,nt,nt,
COC(=O)c1cc(CN2CCN(c3ccccc3)CC2)ccc1O,i,i,nt,i,i,i,nt,nt,
Cc1ccc(/C=C/C(=O)c2ccc(C)cc2)cc1,i,i,i,i,i,i,nt,nt,
SMILES,rCAG RNA binder,PRMT1 FP inh,TLR4-MyD88 BLA,NOD2 RIPK2 PPI,TLR9-MyD88 block,ABHD5-PLIN5 inh,rCAG bind conf,DNA CAG counter,others
COc1ccc(C2=CC3=C(Br)C(=O)C(C)(OC(=O)c4cccs4)C(=O)C3=CO2)cc1 (stereo not given),48.8,i,nt,i,i,i,44.5,20.7,
O=C(Cc1cccc(NC(=O)C2CCCN(C(=O)C3CCCC3)C2)c1)Nc1ccc(C(=O)N2CCCCC2)cc1 (stereo not given),i,i,nt,i,i,i,nt,nt,
Cc1ccc2c(c1)CCCN2S(=O)(=O)c1cccc(C(=O)Nc2ccccc2C(=O)O)c1,83,i,nt,i,i,i,85,63,
Cc1ccc2nc(C)c(Cl)c(=O)n2c1,i,i,i,i,i,i,nt,nt,
CCOc1ccc(S(=O)(=O)Nc2cccc(Cl)c2)cc1,i,i,i,i,i,i,nt,nt,
CCN(c1ccccc1)S(=O)(=O)c1nnc(NC(=O)c2ccccc2OC)s1,i,i,nt,i,i,i,nt,nt,
Cc1c(OC(C(=O)O)c2ccccc2)ccc2c1oc(=O)c1ccccc12 (stereo not given),36.1,i,nt,i,i,i,48.1,13.7,
Cc1ccccc1C(=O)NC1CCN(CC(=O)NCc2ccccc2)CC1,i,i,nt,i,i,i,nt,nt,
CC(/C=C/c1ccco1)=N\NC(=O)c1cc(Cl)ccc1O,49,i,i,i,i,i,37,16,
C/C(CC(=O)N1CCCC1)=N\NC(=O)c1cc2ccccc2cc1O,38,i,nt,i,i,i,i,6.2,
O=C(O)CCS(=O)(=O)c1cccc2cccnc12,i,i,i,i,i,i,nt,nt,
Cc1cc(=O)oc2c3c(cc(OCC(=O)NC(Cc4ccc(Cl)cc4)C(=O)O)c12)OC(C)(C)CC3 (stereo not given),46,i,nt,i,i,i,53,17,
COc1ccc(CN2CCNC(=O)C2CC(=O)N(C)CCCN2CCOCC2)cc1C (stereo not given),i,i,nt,i,i,i,nt,nt,
O=C(O)c1cccc(NC(=S)NC(NC(=O)c2cccc([N+](=O)[O-])c2)C(Cl)(Cl)Cl)c1 (stereo not given),52.9,i,nt,i,i,i,i,8.7,
COCCCn1cc(CN2CC(N3CCN(Cc4cccc(C)c4)CC3)CS2(=O)=O)nn1 (stereo not given),i,i,nt,i,nt,i,nt,nt,
CC1=C(C(=O)OC(C)C)C(c2ccc(Cl)cc2)n2c(sc(=Cc3ccc(OCC(=O)O)cc3)c2=O)=N1 (stereo not given),42,i,nt,i,nt,i,64,30,dCAG dye DR=i
COCc1cc(C)n(CC(=O)Nc2ccc3c(c2)OCO3)c(=O)c1C#N,i,i,nt,i,i,i,nt,nt,
CCc1nnc(NS(=O)(=O)c2ccc(NC(=O)c3cccc(Cl)c3)cc2)s1,53.8,i,i,i,i,i,50.3,10.3,dCAG dye DR=i
COc1cccc(NC(=O)Nc2nc3ncccn3c2-c2ccc(C)cc2)c1,i,i,nt,nt,nt,nt,nt,nt,
COc1ccc(-c2cc(C(=O)Nc3ccc(S(=O)(=O)Nc4ncccn4)cc3)c3ccccc3n2)cc1,57.6,i,nt,i,i,i,56.5,21.7,
